# According to PubChem BioAssay (NCI):
# About 83,000 compounds went through this panel and 20% of them were active in at least one assay; those are over-represented in the sample as a whole.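 For each line, cells grew in 96-well plates with the test compound present at a single concentration for 48 hours.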 A number with no mark means an inactive call. The source made the active and inactive calls. How the source made its calls: active means growth percent below 10; inactive means the rest.
# System: HL-60(TB) leukemia
# Assay: NCI-60 one-dose screen, 48 h (100 = growth as untreated, 0 = no growth, -100 = all killed)
# Conditions: 10 µM unless noted
row,Compound,growth
1,Cc1ccc(Cc2c(C=O)nc(N)[nH]c2=O)c2ccccc12,36.1%
2,COc1cc(-c2nc(N=Nc3c(O)[nH]c4ccc(Br)cc34)[nH]c(=O)c2C#N)cc(OC)c1OC,101%
3,COc1ccc(C2=C/C(=C\c3ccc(Cl)cc3)C(=O)N2/N=C/c2ccc(Cl)cc2)cc1,102%
4,N=C1CCC(=N)c2c1c(O)c1ccccc1c2O,129%
5,Oc1cccc(-c2nc(-c3n[nH]c(=S)n3-c3ccccc3)cc3c2[nH]c2ccccc23)c1,4.29% (active)
6,O=C1CCC/C=C\C[C@H]2C=C(Cl)C(=O)/C2=C/C[C@H](CCCCC(F)(F)F)OC(=O)CCC/C=C\C[C@H]2C=C(Cl)C(=O)/C2=C/C[C@H](CCCCC(F)(F)F)O1,-16.5% [7.5 µM] (active)
7,CC(C)(C)[Si](C)(C)OC1[C@@H](CNC(=O)NC(=O)CCl)O[C@@H](n2cnc3c(N)ncnc32)[C@H]1O[Si](C)(C)C(C)(C)C (stereo not given in full),-64.2% (active)
8,CN1[C@@H]2CC[C@H]1/C(=C\c1ccccc1)C1=C2[C@@H](c2ccccc2)C(C#N)=C(N)O1,60.4%
9,C[n+]1c2ccccc2nc2ccc(NCCO)cc21,70.6%
10,Cc1ccc(NC(=O)c2ccc(Nc3ncnc4c3cnn4-c3cccc(F)c3)cc2)cc1,90.2%
11,O=C(O)CC1CCCCC1c1ccccc1 (stereo not given),99.9%
12,COc1ccc(-c2cc(-c3ccccc3)nc(SCCCC(=O)NO)n2)cc1,-31.2% (active)
13,Cc1ccc(C)c(/C=C2\CN(C(=O)OC(C)(C)C)C/C(=C\c3cc(C)ccc3C)C2=O)c1,10.7%
14,c1ccc2cc(-c3n(Cc4ccc5ccccc5n4)c4ccccc4[n+]3Cc3ccc4ccccc4n3)ccc2c1,-55.1% (active)
15,CC(C)(C)OC(=O)CN1CCc2c(sc3ncnc(N4CCN(c5ccc(F)cc5)CC4)c23)C1,99.5%
16,CCN(CC)CC#CCOC(=O)[C@]1(C)CCC[C@]2(C)c3ccc(C(C)C)cc3CC[C@@H]12,63.6%
17,Cc1ccc([N+](=O)[O-])c(C)n1,115%
18,COc1ccc(Br)c(/C=C2\SC(=Nc3ccc(O)cc3)NC2=O)c1,76.6%
19,Cc1ccc2[nH]c(=O)cc(-n3nncc3COc3ccc(C=O)cc3)c2c1,107%
20,O=C1/C(=C/c2ccc(-c3ccccc3C(F)(F)F)o2)SC(=S)N1CCc1ccc(O)cc1,20.8%

row,Compound,growth
1,Cc1cc2nc3c4cc(N)ccc4n(CCN(C)C)c3nc2cc1C,4.7% (active)
2,Oc1c(-c2cc(C(F)(F)F)[nH]n2)cc(Cl)c(OCc2ccc(Cl)cc2)c1-c1ccc(Cl)c(C(F)(F)F)c1,-10.8% (active)
3,CN1CCN(Cc2ccc(NC(=O)c3cncc(C#Cc4cnc(N)c5ccc(C#N)cc45)c3)cc2C(F)(F)F)CC1,-17% (active)
4,CCOC(=O)c1c(NC(=O)c2ccc(C(C)(C)C)cc2)sc2cc(O)ccc12,67%
5,O=S(=O)(NCCNc1nccc(-c2c(-c3cccc(O)c3)nc3occn23)n1)c1cccc(F)c1,76.6%
6,CC(=O)Nc1c(Cl)cc2c(c1Cl)Cc1cc([N+](=O)[O-])ccc1-2,96.3%
7,COc1ccc(CN2c3ccccc3Sc3ccccc32)c(F)c1,-27% (active)
8,O=C(S)CNC(=O)c1ccccc1,91%
9,O=C(N/N=C/c1ccccc1SSc1ccccc1/C=N/NC(=O)c1ccccc1)c1ccccc1,3.4% (active)
10,C=CCN1C(=O)c2cccc3c(-c4ccc5c(c4)ncn5C4CCCCC4)ccc(c23)C1=O,25.5%
11,CCc1ccc(Nc2cc(C)c3ccc(O)cc3n2)cc1,33.9%
12,CC(C)c1cc(C(=O)O)c(O)c(C(C)C)c1.CC(C)c1cc(C(=O)O)c(O)c(C(C)C)c1.[Mn],94.2%
13,Cc1[nH]c(C(=O)Nc2ccccc2OC2CCN(CCN3CCOCC3)CC2)c(Cl)c1Cl,97.9%
14,COc1ccccc1/C=C1\COc2ccc(O)cc2C1=O,1.08% (active)
15,O=C(CCCCNC(=O)c1cc(=O)c(O)co1)Nc1ccccc1,54.7%
16,COc1cc(/C=C/C(=O)c2ccc(NC(=O)CN3CCN(c4cc5c(cc4F)c(=O)c(C(=O)O)cn5C4CC4)CC3)cc2)cc(OC)c1OC,-33.7% (active)
17,Cc1cccc(-c2nc(N(C)c3ccc4ncsc4c3)c3ccccc3n2)n1,50.4%
18,CN(C)CCCN1c2ccccc2CCc2ccccc21,91.4%
19,COc1ccc(/C=C2/CN(C(=O)c3ccccc3F)C/C(=C\c3ccc(OC)cc3)C2=O)cc1,51.4%
20,COc1ccc(C(=S)N2CCN(c3cccc(C)c3)CC2)cc1OC,57.3%
